Results: PubChem BioAssay (NCATS)
Results filed as inconclusive are left out. Entries that show only a call come without a potency. The source made the active and inactive calls. The call rests on the fitted dose curve; in most records, active means well fitted curve in the direction sought with a large enough effect; inconclusive means small, poorly fitted or top-dose-only effect, or another doubt; inactive means no such curve, though single readings can be large; an effect the other way counts as inactive or inconclusive. Where a SMILES comes first, the peptide text is derived from it. [ ]: non-standard residue; d: D form. ξ: configuration not given here. ξTyr(βOH) = NC(C(=O)O)C(O)c1ccc(O)cc1

Assay: Primary qHTS for inhibitors of nuclear receptor binding SET domain protein 2 (NSD2) in an isogenic RCH-ACV NSD2 p.E1099K mutant (9B) (AID 1645876)
Conditions: RCH-ACV NSD2 E1099K (9B) viability, CellTiter-Glo, 72 h; series mostly up to 44.9 µM
Further: nearly all actives have a fitted effect of over 70% in size.

Compound	Potency	activity change, negative = viability loss
C=C(C(=O)O)C1CC(OC(=O)CC(C)CC)C2(C)CCCC(=C)C2C1 (stereo not given)	inactive	–
CC1(C)CC[C@]2(C(=O)O[C@@H]3O[C@H](CO)[C@@H](O)[C@H](O)[C@H]3O)CC[C@]3(C)C(=CCC4[C@@]5(C)C[C@H](O)[C@H](O[C@@H]6OC[C@@H](O)[C@H](O)[C@H]6O)[C@@](C)(CO)C5CC[C@]43C)C2C1 (stereo not given in full)	–	1.45% [at 9.23 µM] (inactive)
CC(C)C1NC(=O)CNC(=O)C2CCCN2C(=O)C(Cc2c[nH]c3ccccc23)NC(=O)CNC(=O)C(C(O)c2ccc(O)cc2)NC(=O)CNC1=O (stereo not given) (cyclo(G[ξTyr(βOH)]GWPGV); configuration not given here)	inactive	–
CC1CCC2C(C)(C)[C@H](O)CC[C@]2(C)C12Cc1c(O)cc3c(c1O2)CN(C(CCC(=O)O)C(=O)O)C3=O (stereo not given in full)	inactive	–
COc1cc(/C=C/C(=O)OCC2OC(OC3(CO)OC(CO)C(O)C3O)C(O)C(O)C2O)ccc1O (stereo not given)	inactive	–
O=C(O)c1cccc(C(=O)CCC2OC(n3cnc4c(=O)[nH]cnc43)C(O)C2O)c1 (stereo not given)	inactive	–
CC(O)C1NC(=O)C2CCCN2C1=O (stereo not given)	inactive	–
CC(C)C1NC(=O)CNC(=O)C2CCCN2C(=O)C(Cc2c[nH]c3ccccc23)NC(=O)CNC(=O)C(Cc2ccc(O)cc2)NC(=O)CNC1=O (stereo not given) (cyclo(GVGYGWP); configuration not given here)	inactive	–
C=C1CC2C(C)(CCC(=O)O)C(C(C)(C)O)CCC2(C)C2(C(=O)OC)C(=O)C(C)(O)C(=O)C12C (stereo not given)	inactive	–
C[C@@H]1O[C@@H](OC2C(CO)OC(OCC3OC(OC(=O)[C@]45CCC(C)(C)CC4C4=CCC6[C@@]7(C)CC[C@@H](O)[C@](C)(C(=O)O)C7CC[C@@]6(C)[C@]4(C)CC5)C(O)C(O)C3O)C(O)C2O)[C@H](O)[C@H](O)[C@H]1O (stereo not given in full)	–	0.361% [at 9.23 µM] (inactive)
Cc1cc(O[C@@H]2O[C@H](COC(=O)CC(=O)O)[C@@H](O)[C@H](O)[C@H]2O)c(C(C)C)cc1O	inactive	–
CC1=C2CC3C(CCC3(C)O)C(C)(O)CC2OC1=O (stereo not given)	inactive	–
OCC1OC(Oc2cc(O)cc(/C=C/c3ccc(OC4OC(CO)C(O)C(O)C4O)cc3O)c2)C(O)C(O)C1O (stereo not given)	inactive	–
C[C@]1(OC(=O)/C=C/c2ccc(O)cc2)C[C@@H](O)[C@]2(O)C=CO[C@@H](O[C@@H]3O[C@H](CO)[C@@H](O)[C@H](O)[C@H]3O)C12 (stereo not given in full)	inactive	–
COc1cc(O)cc(C)c1C(=O)O[C@H]1[C@@H](O)[C@@H](n2ccc(=O)[nH]c2=O)O[C@@H]1CO	inactive	–
C/C=C1/C[N+](C)([O-])C2Cc3c([nH]c4ccccc34)C(=O)CC1C2C(=O)OC (stereo not given)	inactive	–

Assay: Primary qHTS for inhibitors of nuclear receptor binding SET domain protein 2 (NSD2) in an RCH-ACV wild type WT cells (2C) (AID 1645877)
Conditions: RCH-ACV (leukaemia line) NSD2 WT (2C) viability, CellTiter-Glo, 72 h; series mostly up to 44.9 µM

Compound	Potency	activity change, negative = cell killing	outcome
CC(C)c1ccc2c(c1)C(=O)CC1C(C)(C(=O)O)CCCC21C (stereo not given)	inactive	–	–
C=C(C(=O)O)[C@H]1C[C@]2(C)C(=O)CC[C@]23O[C@H]1C[C@@H]3C	inactive	–	–
CC1(CO)CC(O)C2(C)CCC3(C)C(=CCC4C5(C=O)CCC(OC6OC(C(=O)O)C(O)C(O)C6OC6OC(C(=O)O)C(O)C(O)C6O)C(C)(C)C5CCC43C)C2C1 (stereo not given)	–	-0.213% [at 9.23 µM] (inactive)	–
O=C(O)CC/C=C\C[C@H]1CO[C@@H](c2ccccc2Cl)O[C@H]1c1ccccc1O	inactive	–	–
C=CC1(C)CC2CCC3C(C)(C(=O)O)CCCC3(C)C2=CC1=O (stereo not given)	inactive	–	–
C=C(C)[C@@]1(O)C[C@@]2(C)C(=CC1=O)CC[C@@H](O)[C@@H]2C	inactive	–	–
CC1(C)CC[C@]2(C(=O)O[C@@H]3O[C@H](CO)[C@@H](O)[C@H](O)[C@H]3O)CC[C@]3(C)C(=CCC4[C@@]5(C)C[C@@H](O)[C@H](O)[C@@](C)(CO)C5[C@H](O)C[C@]43C)C2C1 (stereo not given in full)	inactive	–	–
Cc1ccc(-c2c(-c3nn(C)c4ncnc(N5CC[C@H](N6CCCCC6)C5)c34)cnn2C)cc1	inactive	–	–
C=C1CC23CC(=O)C4C(CO)(CO)CCCC4(C)C2CCC1C3 (stereo not given)	inactive	–	–
H-DPPDPDRFYGMM-NH2	inactive	–	–
CC(=O)O[C@H]1C[C@@H](O)C(C)(C)C2C[C@@H](OC(C)=O)[C@@]3(C)C4=CCC(C(CO)CC(O)C5OC5(C)C)[C@]4(C)CCC3[C@]21C (stereo not given in full)	inactive	–	–
COc1ccc(C(=O)CC(=O)O)c2c1C=CC(C)(C)O2	inactive	–	–
C=C(CCO[C@@H]1O[C@H](CO)[C@@H](O)[C@H](O)[C@H]1O)C(=O)O	inactive	–	–
CC1(C)OC(=O)C=C[C@@]2(C)C1CC(=O)[C@]1(C)C2CC[C@@]2(C)[C@H](c3ccoc3)OC(=O)[C@H]3O[C@]321 (stereo not given in full)	inactive	–	–
C=C1CC[C@@H]2[C@](C)(CO)[C@H](O[C@@H]3O[C@H](CO)[C@@H](O)[C@H](O)[C@H]3O)CC[C@@]2(C)[C@@H]1C/C=C1/C(=O)OC[C@H]1O	inactive	–	–
C=C1CCC2C(C)(C)CCC[C@]2(C)[C@H]1CC/C(C)=C/C(=O)O (stereo not given in full)	inactive	–	–
C[C@@H]1C[C@@H](O)[C@@]2(CO)C(CO)=CCC[C@@H]2[C@@]12C[C@@H](c1ccoc1)OC2=O	inactive	–	–
COC(=O)C1=CO[C@@H](O[C@@H]2O[C@H](CO)[C@@H](O)[C@H](O)[C@H]2O)/C(=C\CO)[C@@H]1CC(=O)OCCc1ccc(O)cc1	inactive	–	–
CC1CC(=O)[C@]2(O)C(C(=O)OCCc3ccc(O)c(O)c3)=CO[C@@H](O[C@@H]3O[C@H](CO)[C@@H](O)[C@H](O)[C@H]3O)[C@H]12 (stereo not given in full)	inactive	–	–
O=C(/C=C/c1ccccc1)O[C@@H]1[C@@H](CO)O[C@@](CO)(O[C@H]2O[C@H](CO)[C@@H](O)[C@H](O)[C@H]2O)[C@H]1O	inactive	–	–

Compound	Potency	activity change, negative = cell killing	outcome
C=C(C(=O)O)[C@@H]1CC[C@@]2(C)CC[C@@H](O)C(=C)C2C1 (stereo not given in full)	inactive	–	–
C/C=C(/C)C(=O)O[C@@H]1C[C@@H](OC(=O)/C(C)=C\C)[C@@]2(C)C3C(=O)C=C(C)C2C3C1(C)C	inactive	–	–
CC(=O)c1ccc(O[C@@H]2O[C@H](CO[C@@H]3OC[C@@H](O)[C@H](O)[C@H]3O)[C@@H](O)[C@H](O)[C@H]2O)cc1	inactive	–	–
C=C(C(=O)O)C1CC(OC(=O)CC(C)CC)C2(C)CCCC(=C)C2C1 (stereo not given)	inactive	–	–
CC1(C)CC[C@]2(C(=O)O[C@@H]3O[C@H](CO)[C@@H](O)[C@H](O)[C@H]3O)CC[C@]3(C)C(=CCC4[C@@]5(C)C[C@H](O)[C@H](O[C@@H]6OC[C@@H](O)[C@H](O)[C@H]6O)[C@@](C)(CO)C5CC[C@]43C)C2C1 (stereo not given in full)	–	2.07% [at 9.23 µM] (inactive)	–
CC(C)C1NC(=O)CNC(=O)C2CCCN2C(=O)C(Cc2c[nH]c3ccccc23)NC(=O)CNC(=O)C(C(O)c2ccc(O)cc2)NC(=O)CNC1=O (stereo not given) (cyclo(G[ξTyr(βOH)]GWPGV); configuration not given here)	inactive	–	–
CC1CCC2C(C)(C)[C@H](O)CC[C@]2(C)C12Cc1c(O)cc3c(c1O2)CN(C(CCC(=O)O)C(=O)O)C3=O (stereo not given in full)	inactive	–	–
COc1cc(/C=C/C(=O)OCC2OC(OC3(CO)OC(CO)C(O)C3O)C(O)C(O)C2O)ccc1O (stereo not given)	inactive	–	–
O=C(O)c1cccc(C(=O)CCC2OC(n3cnc4c(=O)[nH]cnc43)C(O)C2O)c1 (stereo not given)	inactive	–	–
CC(O)C1NC(=O)C2CCCN2C1=O (stereo not given)	inactive	–	–
CC(C)C1NC(=O)CNC(=O)C2CCCN2C(=O)C(Cc2c[nH]c3ccccc23)NC(=O)CNC(=O)C(Cc2ccc(O)cc2)NC(=O)CNC1=O (stereo not given) (cyclo(GVGYGWP); configuration not given here)	inactive	–	–
C=C1CC2C(C)(CCC(=O)O)C(C(C)(C)O)CCC2(C)C2(C(=O)OC)C(=O)C(C)(O)C(=O)C12C (stereo not given)	inactive	–	–
C[C@@H]1O[C@@H](OC2C(CO)OC(OCC3OC(OC(=O)[C@]45CCC(C)(C)CC4C4=CCC6[C@@]7(C)CC[C@@H](O)[C@](C)(C(=O)O)C7CC[C@@]6(C)[C@]4(C)CC5)C(O)C(O)C3O)C(O)C2O)[C@H](O)[C@H](O)[C@H]1O (stereo not given in full)	–	–	inactive [at 9.23 µM]
Cc1cc(O[C@@H]2O[C@H](COC(=O)CC(=O)O)[C@@H](O)[C@H](O)[C@H]2O)c(C(C)C)cc1O	inactive	–	–
CC1=C2CC3C(CCC3(C)O)C(C)(O)CC2OC1=O (stereo not given)	inactive	–	–
OCC1OC(Oc2cc(O)cc(/C=C/c3ccc(OC4OC(CO)C(O)C(O)C4O)cc3O)c2)C(O)C(O)C1O (stereo not given)	inactive	–	–
C[C@]1(OC(=O)/C=C/c2ccc(O)cc2)C[C@@H](O)[C@]2(O)C=CO[C@@H](O[C@@H]3O[C@H](CO)[C@@H](O)[C@H](O)[C@H]3O)C12 (stereo not given in full)	inactive	–	–
COc1cc(O)cc(C)c1C(=O)O[C@H]1[C@@H](O)[C@@H](n2ccc(=O)[nH]c2=O)O[C@@H]1CO	inactive	–	–
C/C=C1/C[N+](C)([O-])C2Cc3c([nH]c4ccccc34)C(=O)CC1C2C(=O)OC (stereo not given)	inactive	–	–
